The values that follow come from PubChem BioAssay (NCI).

About 83,000 compounds went through this panel and 20% of them were active in at least one assay; those are over-represented in the sample as a whole.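 The test compound was applied at a single concentration to cells in 96-well plates for 48 hours, and percent growth was recorded.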 A number with no mark means an inactive call. Activity calls are given as the source filed them. How the source made its calls: active means growth percent below 10; inactive means the rest.

Among the test systems are MOLT-4 leukemia; SR leukemia; RPMI-8226 leukemia; OVCAR-8 ovarian; OVCAR-5 ovarian; OVCAR-4 ovarian; SK-OV-3 ovarian; IGROV1 ovarian; OVCAR-3 ovarian; HS 578T breast; NCI/ADR-RES ovarian; T-47D breast; BT-549 breast; MDA-MB-435 melanoma; SW-620 colon; MCF7 breast; HCT-116 colon; HCC-2998 colon; KM12 colon.
Common to all, as to assay: NCI-60 one-dose screen, 48 h (100 = growth as untreated, 0 = no growth, -100 = all killed)
Common to all, as to settings: 10 µM unless noted

As for `Nc1ccc(-c2nc3cc(F)ccc3[se]2)cc1F`, the growth with MOLT-4 leukemia was 63.5%; with SR leukemia it was 15.5%; with RPMI-8226 leukemia it was 63.2%; in the assay on OVCAR-8 ovarian, 92.3%; in the assay with OVCAR-5 ovarian, 47.9%; in the assay on OVCAR-4 ovarian it was 65.8%. For the same molecule, the growth in the assay on SK-OV-3 ovarian is 55.1%; with IGROV1 ovarian, 38.7%; with OVCAR-3 ovarian it was 81%; with HS 578T breast, 103%; in the assay with NCI/ADR-RES ovarian it was 91.5%; in the assay with T-47D breast, 14.6%. For the same molecule, the growth is 67.8% in the assay with BT-549 breast; 97.7% in the assay on MDA-MB-435 melanoma; 97.2% with SW-620 colon; 5.06% (active) in the assay with MCF7 breast; 58.9% in the assay with HCT-116 colon; 30.9% with HCC-2998 colon. In addition, the growth in the assay on KM12 colon was 54%.
For `COC(=O)[C@@H](NC(=O)c1cn(CCC2CCCCC2)c2ccccc12)C(C)(C)C`, the growth in the assay with MOLT-4 leukemia is 64.3%; in the assay with SR leukemia, 61.3%; in the assay with RPMI-8226 leukemia it was 64.9%; in the assay with OVCAR-8 ovarian, 77.7%; in the assay on OVCAR-5 ovarian it was 82%; in the assay with OVCAR-4 ovarian it was 68.7%. Moreover, the growth is 79.2% with SK-OV-3 ovarian; 62.3% in the assay on IGROV1 ovarian; 77.4% in the assay on OVCAR-3 ovarian; 83.9% in the assay on HS 578T breast; 73.6% in the assay with NCI/ADR-RES ovarian; 61.9% in the assay on T-47D breast. Moreover, the growth in the assay on BT-549 breast was 84.1%; in the assay on MDA-MB-435 melanoma, 83.3%; in the assay on SW-620 colon, 86.3%; in the assay with MCF7 breast, 75%; in the assay on HCT-116 colon it was 64.2%; in the assay with HCC-2998 colon, 86.3%. In the assay with KM12 colon, the growth was 69.8%.
As to `COC(=O)[C@@H](C)C[C@H](Cc1ccc2ccccc2c1)NC(=O)c1csc([C@@H](C[C@H](C(C)C)N(C)C(=O)[C@@H](NC(=O)[C@H]2CCCCN2C)C(C)C)OC(C)=O)n1`, the growth was -2.64% (active) in the assay on MOLT-4 leukemia; 6.75% (active) in the assay with SR leukemia; 23.3% in the assay with RPMI-8226 leukemia; 37.9% in the assay on OVCAR-8 ovarian; 77.6% in the assay with OVCAR-5 ovarian; 53% in the assay on OVCAR-4 ovarian. For the same molecule, the growth in the assay with SK-OV-3 ovarian is 56.5%; with IGROV1 ovarian it was 22.7%; with OVCAR-3 ovarian, 55.8%; with HS 578T breast it was 40.8%; in the assay on NCI/ADR-RES ovarian, 60.3%; in the assay on T-47D breast, 72.9%. Besides, the growth in the assay on BT-549 breast is -22.3% (active); in the assay on MDA-MB-435 melanoma, 19.7%; in the assay on SW-620 colon, 51.2%; in the assay with MCF7 breast it was 17%; in the assay with HCT-116 colon it was 51.4%; in the assay on HCC-2998 colon, 52.8%. Also, the growth in the assay with KM12 colon is 36.2%.
For `CCC(O)(CN)c1ccccc1` (centres undefined), the growth is 105% in the assay on MOLT-4 leukemia; 100% in the assay on SR leukemia; 102% in the assay with RPMI-8226 leukemia; 97% in the assay on OVCAR-8 ovarian; 105% in the assay with OVCAR-5 ovarian; 111% in the assay with OVCAR-4 ovarian. Besides, the growth in the assay with SK-OV-3 ovarian was 98.4%; in the assay on IGROV1 ovarian it was 97.9%; in the assay with OVCAR-3 ovarian, 114%; in the assay on HS 578T breast, 102%; in the assay with NCI/ADR-RES ovarian it was 105%; in the assay on T-47D breast, 99.6%. Further, the growth is 104% in the assay on BT-549 breast; 105% with MDA-MB-435 melanoma; 100% in the assay on SW-620 colon; 102% with MCF7 breast; 99.8% in the assay with HCT-116 colon; 106% in the assay on HCC-2998 colon. Besides, the growth in the assay on KM12 colon was 103%.
As to `C=CC[PH+](c1ccccc1)c1ccccc1.C=CC[PH+](c1ccccc1)c1ccccc1.[Cl][Pt][Cl]`, the growth in the assay with MOLT-4 leukemia was 7.63% (active); with SR leukemia it was 1.56% (active); with RPMI-8226 leukemia, -12.1% (active); in the assay on OVCAR-8 ovarian, 20%; in the assay with OVCAR-5 ovarian it was 96.1%; with OVCAR-4 ovarian it was 39.7%. Also, the growth was 99.1% in the assay with SK-OV-3 ovarian; -17.4% (active) in the assay on IGROV1 ovarian; -9.31% (active) in the assay on OVCAR-3 ovarian; 55.8% in the assay with HS 578T breast; 97% in the assay on NCI/ADR-RES ovarian; 0.0943% (active) in the assay with T-47D breast. Moreover, the growth is 78% in the assay on BT-549 breast; 64.9% with MDA-MB-435 melanoma; 2.38% (active) in the assay with SW-620 colon; 31.9% in the assay with MCF7 breast; 3.92% (active) in the assay on HCT-116 colon; 94.9% in the assay with HCC-2998 colon. In the assay on KM12 colon, the growth was 77.8%.
For the molecule `ClCCN(CCCl)c1nc(Cl)c(C2CC(c3ccccc3)=NN2c2cc(Cl)cc(Cl)c2)s1` (centres undefined), the growth in the assay with MOLT-4 leukemia is 101%; with SR leukemia, 112%; with RPMI-8226 leukemia it was 108%; in the assay with OVCAR-8 ovarian it was 100%; in the assay with OVCAR-5 ovarian, 102%; in the assay with OVCAR-4 ovarian, 96.9%. Besides, the growth was 105% in the assay on SK-OV-3 ovarian; 101% in the assay on IGROV1 ovarian; 103% in the assay on OVCAR-3 ovarian; 102% in the assay on HS 578T breast; 103% in the assay with NCI/ADR-RES ovarian; 97.8% in the assay on T-47D breast. The growth in the assay on BT-549 breast is 107%; with MDA-MB-435 melanoma, 109%; with SW-620 colon, 98.5%; in the assay with MCF7 breast it was 97.5%; with HCT-116 colon, 98.1%; in the assay on HCC-2998 colon, 105%. Also, the growth in the assay on KM12 colon is 100%.
